Out of some 66,000 compounds screened, about 960 (1.5%) showed an effect of 50% or more. The sample as a whole holds a higher share of strong results than the screen did.
Tested on: Trypanosoma brucei
Experiment: Trypanosoma brucei 72 hour study
Format: functional, organism-based
Parameters: scale not given: in the data most compounds retested in dose-response had high values

SMILES: Cl.c1cc(CNCc2ccc(-n3cncn3)nc2)cc(OC2CCCC2)c1
- Percent Effect (30.3 µM, […]): -105%

SMILES: O=C(N1CCOCC1)N1CCN(c2ccnc3ccsc23)CC1
- Percent Effect (30.3 µM, […]): -32.02%

SMILES: O=C(c1cnccn1)N1CCN(c2ccnc3ccsc23)CC1
- Percent Effect (30.3 µM, […]): -26.37%

SMILES: Cc1ccc(C(=O)N2CCN(c3ccnc4ccsc34)CC2)o1
- Percent Effect (30.3 µM, […]): 99.86%

SMILES: CN(C)Cc1nn(C)c2c1CN(C(=O)c1cccc(C#N)c1)C2
- Percent Effect (30.3 µM, […]): -11.38%

SMILES: Cc1cc(C)cc(CNc2ccc(C(=O)NC(C)CO)cc2)c1 (centres undefined)
- Percent Effect (30.3 µM, […]): 34.18%

SMILES: CC(CO)NC(=O)c1ccc(NCc2ccccc2)cc1 (centres undefined)
- Percent Effect (30.3 µM, […]): 11.13%

SMILES: CC(CO)NC(=O)c1ccc(NCc2ccc(F)c(F)c2)cc1 (centres undefined)
- Percent Effect (30.3 µM, […]): 74.6%

SMILES: CCn1cc(N2Cc3nc(N4CCC(O)CC4)ncc3C2=O)cn1
- Percent Effect (30.3 µM, […]): -24.87%

SMILES: O=C(Nc1cnn(CC(=O)N2CCCCO2)c1)c1ccccn1
- Percent Effect (30 µM, 30.03 µM): -63.86%

SMILES: O=C(Nc1cnn(CC(=O)N2CCCCO2)c1)c1ccsc1
- Percent Effect (30 µM, 30.03 µM): 102%

SMILES: O=C(Nc1cnn(CC(=O)N2CCCO2)c1)c1ccccc1
- Percent Effect (30 µM, 30.03 µM): -24.18%

SMILES: Cc1ccc(C(=O)N(C)Cc2cc(Br)cs2)cn1
- Percent Effect (30 µM, 30.03 µM): -13.9%

SMILES: Clc1ccc2cccnc2c1CN1CCCC(Cn2cncn2)C1 (centres undefined)
- Percent Effect (30 µM, 30.03 µM): 98.3%

SMILES: c1ccc(-c2nc(CN3CCCC(Cn4cncn4)C3)cs2)cc1 (centres undefined)
- Percent Effect (30.3 µM, […]): 51.63%

SMILES: c1ncn(CC2CCCN(Cc3csc(-c4ccsc4)n3)C2)n1 (centres undefined)
- Percent Effect (30.3 µM, […]): -1.362%

SMILES: Clc1ccc2cccnc2c1CN1CCCC1Cn1cncn1 (centres undefined)
- Percent Effect (30 µM, 30.03 µM): 3.447%

SMILES: c1cnc(-c2nc(CN3CCCC(Cn4cncn4)C3)cs2)nc1 (centres undefined)
- Percent Effect (30 µM, 30.03 µM): 8.258%

SMILES: Clc1ccc(CN2CCCC(Cn3cncn3)C2)c2ncccc12 (centres undefined)
- Percent Effect (30 µM, 30.03 µM): -24.17%

SMILES: CO[C@@H]1CCN(C(=O)Cc2ccc(F)cc2)[C@@H]1Cc1cccnc1.O=C(O)C(F)(F)F
- Percent Effect (30.3 µM, […]): -10.6%

SMILES: COCCN1CC[C@H]2CN(Cc3ccc(C)s3)C[C@@H]2C1=O.O=C(O)C(F)(F)F
- Percent Effect (30.3 µM, […]): -7.411%

SMILES: CO[C@H]1CN(Cc2nc3ccccc3n2C)CC[C@@]12CCCO2
- Percent Effect (30.3 µM, […]): 5.707%

SMILES: CO[C@H]1CN(Cc2ccccc2F)C[C@@]12CCCO2
- Percent Effect (30.3 µM, […]): -11.54%

SMILES: CO[C@H]1CN(Cc2nc3ccccc3n2C)C[C@@]12CCCO2
- Percent Effect (30.3 µM, […]): 99.68%

SMILES: O=C(O)C(F)(F)F.O=C(O)C(F)(F)F.O=C(c1ccnnc1)N1CCN(Cc2ccncc2)c2ncccc2C1
- Percent Effect (30.3 µM, […]): -2.542%

SMILES: Cc1nc(Nc2ncc(C)s2)cc(C2CCCN2)n1.Cl (centres undefined)
- Percent Effect (30.3 µM, […]): 99.89%

SMILES: Cc1nc(Nc2nccs2)cc(C2CCCN2C2CCOCC2)n1 (centres undefined)
- Percent Effect (30.3 µM, […]): 18.07%

SMILES: Cc1nc(Nc2nnc(C)s2)cc(C2CCCN2)n1.Cl (centres undefined)
- Percent Effect (30.3 µM, […]): -18.52%

SMILES: Cc1nc(Nc2nccs2)cc(C2CCCN2)n1.Cl (centres undefined)
- Percent Effect (30.3 µM, […]): 99.83%

SMILES: Cc1nc(Nc2nncs2)cc(C2CCCN2)n1.Cl (centres undefined)
- Percent Effect (30.3 µM, […]): -19.68%

SMILES: Cc1nc(Nc2ncc(C)s2)cc(C2CCCN2S(C)(=O)=O)n1 (centres undefined)
- Percent Effect (30.3 µM, […]): -10.42%

SMILES: COc1ccc(NC(=O)CCNc2ncccn2)cn1
- Percent Effect (30 µM, 30.03 µM): -26.87%

SMILES: CCn1cc(CN2C[C@@H]3CCCN3C[C@@H]2CCSC)cn1.O=C(O)CC(O)(CC(=O)O)C(=O)O
- Percent Effect (30.3 µM, […]): 8.457%

SMILES: O=C(NCC1CCOCC1)[C@@H]1C[C@@H]2[C@@H](CCN2Cc2nccs2)O1.O=C(O)C(F)(F)F
- Percent Effect (30.3 µM, […]): -69.82%

SMILES: Cc1cc(C[C@@H]2COC[C@H]2NCc2ccc(C(F)(F)F)cc2)on1.O=C(O)CC(O)(CC(=O)O)C(=O)O
- Percent Effect (30.3 µM, […]): 8.396%

SMILES: O=C(Cc1ccccn1)N1C[C@H](OCc2cccnc2)[C@H]2COC[C@H]21.O=C(O)C(F)(F)F.O=C(O)C(F)(F)F
- Percent Effect (30.3 µM, […]): -31.71%

SMILES: O=C(C1CC1)N1Cc2[nH]nc(COCc3cccnc3)c2C1.O=C(O)C(F)(F)F.O=C(O)C(F)(F)F
- Percent Effect (30.3 µM, […]): -50.32%

SMILES: COCCN(C)C[C@@H]1CN(Cc2ccnc3ccccc23)C[C@@H]1CO
- Percent Effect (30 µM, 30.03 µM): -38.21%

SMILES: COCCN(C)C[C@@H]1CN(c2nc(C)cc(C)n2)C[C@@H]1CO
- Percent Effect (30 µM, 30.03 µM): -45.82%

SMILES: COCCN(C)C[C@@H]1CN(c2cc(C)nc3ccccc23)C[C@@H]1CO
- Percent Effect (30 µM, 30.03 µM): 99.51%

SMILES: COCCNc1cc(-c2cccc(C(=O)O)c2C)c2cc[nH]c2n1
- Percent Effect (30 µM, 30.03 µM): -15.23%

SMILES: COCC(=O)N1CC[C@H]2O[C@@H](C)C[C@H]2C1
- Percent Effect (30.3 µM, […]): -22.84%

SMILES: COCC(=O)N1CC[C@H]2C[C@H](C)O[C@@H]2C1
- Percent Effect (30 µM, 30.03 µM): 19.11%

SMILES: COCC(=O)N1CC[C@@H]2O[C@@H](C)C[C@H]2C1
- Percent Effect (30.3 µM, […]): 51.97%

SMILES: O=C(O)C(F)(F)F.c1cnc(NCc2nnn3c2CN(Cc2cccs2)CCC3)nc1
- Percent Effect (30 µM, 30.03 µM): -17.42%

SMILES: Cc1occc1C(=O)N1CCC2(CCN(C(=O)c3cccnc3)C2)CC1.O=C(O)C(F)(F)F
- Percent Effect (30.3 µM, […]): -37.63%

SMILES: CCOc1ccccc1C(N)CC(C)C (centres undefined)
- Percent Effect (30 µM, 30.03 µM): -21.09%

SMILES: Cc1ccc(Oc2c(F)cccc2OC[C@@H](N)CC(C)C)cc1
- Percent Effect (30.3 µM, […]): 99.61%

SMILES: CCCOc1ccccc1C(N)CC(C)C (centres undefined)
- Percent Effect (30 µM, 30.03 µM): -40.73%

— ChEMBL document CHEMBL3988442, “University of Dundee, Small-Polar-MMV Screening Library” (2021)
